According to PubChem BioAssay (EPA / NIEHS):
Several values for one entry are separate records, joined by “and”; a condition that tells them apart may be missing. Identical values can stand only once. Activity calls are given as the source filed them. How the source made its calls: active means hit-call score of the fitted dose curve at least 0.9, where 1 is the maximum; inactive means score below 0.9.

test: ATG_MRE_CIS: Attagene CIS-FACTORIAL HepG2 Assay for human Metal Responsive Element (MRE) (AID 2282954); settings: HepG2 MRE cis-reporter transcription, Attagene multiplex; actives raise or lower the signal
Protocol: ATG_CIS is a cell-based, multiplexed-readout assay that uses HepG2, a human liver cell line, with measurements taken at 24 hours after chemical dosing in a 24-well plate.ATG_MRE_CIS is one of 52 assay component(s) measured or calculated from the ATG_CIS assay. It is designed to make measurements of mRNA induction, a form of inducible reporter, as detected with fluorescence intensity signals by Reverse transcription polymerase chain reaction (RT-PCR) and Capillary electrophoresis technology.Data from the assay component ATG_MRE_CIS was analyzed into 1 assay endpoint. This assay endpoint, ATG_MRE_CIS, was analyzed with bidirectional fitting relative to DMSO as the negative control and baseline of activity. Using a type of inducible reporter, measures of mRNA for gain or loss-of-signal activity can be used to understand the reporter gene at the transcription factor-level as they relate to the gene MTF1. Furthermore, this assay endpoint can be referred to as a primary readout, because this assay has produced multiple assay endpoints where this one serves a reporter gene function. To generalize the intended target to other relatable targets, this assay endpoint is annotated to the dna binding intended target family, where the subfamily is zinc finger.
Human liver HepG2 cells are transiently transfected with multiple reporter transcription units (MRTUs) in 6-well plates using FuGene 6 reagent (Roche; 3 ml FuGene/1 mg DNA). The MRTU constructs are regulated by a cis-regulating element (promoter). […] A major difference between the CIS and TRANS system is that in CIS activities of endogenous TFs are measured, whereas the TRANS assay evaluates changes in activities of exogenous, chimeric NR-Gal4 proteins. […] At the end of 24 hour incubation, total RNA was isolated using TriZol reagent (Invitrogen). The isolated RNA is then reverse-transcribed using oligo(dT) primer and Mo-MLV reverse transcriptase (Invitrogen) with DNAse I (Ambion) treatment for 30 min. The one-tenth of the produced cDNA was amplified by PCR using Taq DNA polymerase (Invitrogen) and two reporter sequence-specific primers. The PCR products were fluorescently labeled by primer extension with 6-arboxyfluorescein (6-FAM) 5'-labeled reporter sequence-specific primer (2 min at 95 C, 20 s at 68 C and 10 min at 72 C) and these products were digested with 5U of HpaI (New England Biolabs) for 2h at 37 C. The fragments were purified using Qiaquick PCR columns (Qiagen), analyzed on an ABI 3130xL genetic analyzer (Applied Biosystems) with peak positions identified by using a set of X-rhodamine (ROX)-labeled MapMarker1000 molecular weight standards (BioVentures). The raw capillary electrophoresis data was processed using Attagraph software (Attagene).

Q: Which outcome does the source give for N#Cc1ccccc1Cl here?
A: inactive

Q: For OC(c1ccc(Cl)cc1)(c1ccc(Cl)cc1)c1cccnc1, which outcome is on record?
A: inactive

Q: With C[C@H]1C(=O)O[C@@H]2CCN3CC=C(COC(=O)[C@](C)(O)[C@]1(C)O)[C@H]23 as the molecule, how does the outcome read?
A: inactive

Q: Which outcome does the source give for O=c1[nH]c(=O)n(Cl)c(=O)n1Cl here?
A: inactive

Q: For O=C(NC(=O)c1c(F)cccc1F)Nc1cc(Cl)c(OC(F)(F)C(F)C(F)(F)F)cc1Cl (stereo not given), which outcome is on record?
A: inactive

Q: For O=C(CCl)NCO, which outcome is on record?
A: inactive

Q: Which outcome does the source give for C=C(C)C(=O)OCCCCOC(=O)C(=C)C here?
A: inactive

Q: Which outcome does the source give for OC[P+](CO)(CO)CO here?
A: inactive

Q: With Cc1cc(Cl)ccc1N as the molecule, how does the outcome read?
A: inactive

Q: With O=c1nc(O)n(Cl)c(=O)n1Cl as the molecule, how does the outcome read?
A: inactive

Q: With O=c1oc2ccccc2c(O)c1C(CC(O)c1ccc(-c2ccc(Br)cc2)cc1)c1ccccc1 (stereo not given) as the molecule, how does the AC50 read?
A: 40.3 µM (active) and 31.9 µM (active)

Q: Which AC50 does the source give for O=S1OC[C@@H]2[C@H](CO1)[C@]1(Cl)C(Cl)=C(Cl)[C@@]2(Cl)C1(Cl)Cl (stereo not given in full) here?
A: 66.4 µM (active)

Q: Which outcome does the source give for CC(C)[C@H](C(=O)OC(C#N)c1cccc(Oc2ccccc2)c1)c1ccc(OC(F)F)cc1 (stereo not given in full) here?
A: inactive

Q: Which outcome does the source give for CC(C)[C@@H](Nc1ccc(C(F)(F)F)cc1Cl)C(=O)OC(C#N)c1cccc(Oc2ccccc2)c1 (stereo not given in full) here?
A: inactive

Q: For C=CC(=O)[O][Sn]([CH2]CCC)([CH2]CCC)[CH2]CCC, which AC50 is on record?
A: 0.412 µM (active)

Q: With N#Cc1ccccc1N as the molecule, how does the outcome read?
A: inactive

Q: With CS(=O)(=O)c1ccc(C(=O)C2C(=O)CCCC2=O)c(Cl)c1COCC(F)(F)F as the molecule, how does the outcome read?
A: inactive

Q: Which outcome does the source give for CC(C)=CC1C(C(=O)OCc2cccc(Oc3ccccc3)c2)C1(C)C (stereo not given) here?
A: inactive

Q: With C#CCO as the molecule, how does the outcome read?
A: inactive

Q: For C=C(C)[C@@H]1CC=C(C=O)CC1, which AC50 is on record?
A: 85.2 µM (active)

Q: Which outcome does the source give for C#CCOC(=O)/C=C(C)/C=C/CC(C)CCCC(C)C (stereo not given) here?
A: inactive

Q: Which outcome does the source give for O=[N+]([O-])c1c2ccccc2cc2ccccc12 here?
A: inactive

Q: With Nc1ccc(-c2ccccc2)cc1 as the molecule, how does the AC50 read?
A: 56.8 µM (active)

Q: Which AC50 does the source give for CC(C)(c1ccc(O)c(-c2ccccc2)c1)c1ccc(O)c(-c2ccccc2)c1 here?
A: 2.93 µM (active)

Q: Which outcome does the source give for CCOP(=S)(OCC)OP(=S)(OCC)OCC here?
A: inactive

Q: Which outcome does the source give for C[As+](C)(C)CC(=O)[O-] here?
A: inactive

Q: For CC(C)(C)c1ccc(CCOc2ncnc3ccccc23)cc1, which outcome is on record?
A: inactive

Q: With O=c1[nH]c2ccccc2n1C1CCN(CCCC(c2ccc(F)cc2)c2ccc(F)cc2)CC1 as the molecule, how does the outcome read?
A: inactive

Q: With Nc1ncn[nH]1 as the molecule, how does the outcome read?
A: inactive

Q: For O=C(Nc1ccc(Br)cc1)c1cc(Br)cc(Br)c1O, which AC50 is on record?
A: 13.3 µM (active)

Q: Which outcome does the source give for Oc1cccc(-c2ccccc2)c1 here?
A: inactive

Q: With CCOc1cc(C=O)ccc1O as the molecule, how does the outcome read?
A: inactive

Q: With Cc1cc(C(C)(C)c2ccc(O)c(C)c2)ccc1O as the molecule, how does the AC50 read?
A: 50.6 µM (active)

Q: Which outcome does the source give for CCOC(=O)Cc1ccccc1 here?
A: inactive

Q: For c1ccc2sc(SNC3CCCCC3)nc2c1, which AC50 is on record?
A: 119 µM (active)

Q: Which outcome does the source give for C=CC(F)(C(F)(F)F)C(F)(F)C(F)(F)F (stereo not given) here?
A: inactive

Q: With Brc1ccc(Oc2c(Br)cc(Br)cc2Br)c(Br)c1 as the molecule, how does the outcome read?
A: inactive

Q: Which outcome does the source give for CCOP(=S)(OCC)SCS(=O)(=O)C(C)(C)C here?
A: inactive

Q: For ClCCCCl, which outcome is on record?
A: inactive

Q: With N#Cc1ccncc1 as the molecule, how does the outcome read?
A: inactive
